About 1,300 (0.36%) of roughly 360,000 compounds were called active. Only a selection was taken, and actives are over-represented in it overall. Unmarked numbers belong to inactive results. Rule as the data show it: active = inhibition above about 19%; inactive = the rest.
test system: T-cell receptor (TCR); assay: small molecules blocking TCR binding to CD3 – biochemical, fluorescence, TAMRA-labeled TCR probe, primary screen (AID 651800); conditions: at 9.4 µM, hits give high values;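 also: recombinant mutant TCR 2C K166C tagged with TAMRA read by polarization; 0% = receptor in buffer alone and 100% = receptor with positive control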

Structure (SMILES)	inhibition
Nc1[nH]c(C(=O)c2ccc(Br)cc2)c(-c2ccc3c(c2)OCO3)c1C(=O)NCCc1c[nH]c2ccccc12	-5.65%
Cc1ccc(-c2nn(-c3ccccc3)cc2C(=O)Nc2cccc(S(=O)(=O)N3CCOCC3)c2)cc1	2.85%
O=C(C(=O)N1CCC(CNC(=O)c2cccnc2Cl)CC1)c1cccs1	0.67%
Nc1ccc2nc3c(=O)[nH]c(=S)[nH]c3nc2c1	109% (active)
Cn1c(=O)c(C(=O)Nc2ncccn2)c(O)c2ccccc21	3.65%
COc1ccccc1C(=O)NNC(=O)c1ccc(NC(=O)c2ccccc2)cc1	37.3% (active)
CCOc1ccc(-n2c(SCC(=O)Nc3cc(C(=O)O)ccc3Cl)nc3ccccc3c2=O)cc1	-2.21%
Cc1ccc(CCC(=O)Nc2ncc(Cc3cc(Cl)ccc3Cl)s2)o1	-1.49%
O=[N+]([O-])c1ccc(C=Nc2ccc(Cl)cc2Cl)s1	-1.69%
Cc1ccccc1C(=O)NNC(=O)CN1C(=O)c2ccccc2C1=O	-5.72%
COC(=O)C1=C(C)N(Cc2ccccc2C(F)(F)F)C(=NCc2ccc(C(F)(F)F)cc2)NC1c1ccc(F)cc1 (stereo not drawn)	10.2%
Oc1ccc(N=Cc2sc3ccccc3c2Cl)cc1	89.3% (active)
COC(=O)Cc1nnn2c1[C@H](C)[C@H](c1ccccc1Br)OCC2	-3.6%
CN(C)CCNC(=O)C(C(=O)c1ccccc1)n1ccccc1=O (stereo not drawn)	27.9% (active)
CC(=O)N(C)c1ccc(NC(=O)Nc2cccc3ccccc23)cc1	-3.94%
Cc1nn(C)cc1N1C(=O)c2cccc3c(N)ccc(c23)C1=O	38% (active)
COc1ccccc1C(=O)N1O[C@]23C=C[C@]14C[C@@H](O)CC[C@]4(C)C2CC[C@]1(C)[C@@H]([C@H](C)/C=C/[C@H](C)C(C)C)CC[C@H]13 (stereo partly drawn)	-1.2%
NC(=O)c1ncn([C@@H]2O[C@H](C(=O)O)[C@@H](O)[C@H]2O)n1	6.54%
O=C(NCc1ccccc1)[C@H]1CCCN1C(=O)[C@@H]1CCCN1C(=O)c1ccc(Cl)cc1Cl	5.28%
COc1ccccc1CCn1cnc(-c2ccccc2)c1C(C)C	0.67%
COc1ccccc1N(CC(=O)N1CCCCC1)S(=O)(=O)c1ccccc1	3.6%
CN(NC(=O)c1ccccc1F)c1nc(C(F)(F)F)nc2ccccc12	27.9% (active)
Cc1ccc2nc(CN(C)C(=O)[C@@H](Cc3ccccc3)NC(=O)[C@H]3O[C@@H](n4ccc(=O)[nH]c4=O)[C@H](O)[C@@H]3O)[nH]c2c1	3.29%
CCCCn1c(=S)[nH]c2cc(S(=O)(=O)N3CCCCC3)ccc21	1.03%
COc1ccc(C2(CNC(=O)Cc3ccc(OC)c(OC)c3)CCCC2)cc1	8.2%
COc1ccc(C(=O)NC(=S)NNC(=O)CCc2ccccc2)cc1	101% (active)
C#CCOCCOCCOCCNc1nc(N2CCN(C(=O)C([C@@H](C)CC)n3cc(C(N)COC(=O)C(F)(F)F)nn3)CC2)nc(N2CCN(C(=O)[C@H](Cc3ccc(O)cc3)n3cc(C(N)[C@H](C)CC)nn3)CC2)n1 (stereo partly drawn)	1.55%

Structure (SMILES)	inhibition
COCCCNC(=S)N(Cc1ccccc1)Cc1ccc(F)cc1	-3.1%
CN(C(=O)COC(=O)c1cc(-c2ccco2)nc2ccccc12)C1CCS(=O)(=O)C1 (stereo not drawn)	30.6% (active)
CCCCOCC1CN(CCCC)S(=O)(=O)c2c(Oc3ccc(F)cc3)cccc2O1 (stereo not drawn)	0.77%
Cc1cccc(NS(=O)(=O)c2cccc(C(=O)NNC(=O)c3ccccc3O)c2)c1	16.2%
C[C@@H]1CN([C@H](C)CO)C(=O)CCCn2cc(nn2)CO[C@H]1CN(C)C(=O)Nc1ccc(N2CCCCC2)cc1	-4.6%
COc1ccccc1C(CNC(=O)c1ccc(C)c(S(=O)(=O)N2CCCCC2)c1)N(C)C (stereo not drawn)	-9.01%
CC(C)CC1NC(=O)c2cc(Cl)ccc2-n2c1nc1ccccc1c2=O (stereo not drawn)	3.77%
CCc1ccc(C2=CC(=O)CC(C)(C)C2=O)cc1	-0.75%
CC(=O)Nc1ccc(NC(=O)[C@@H](NC(=O)c2cccc(C)c2)C(C)C)cc1	2.27%
Oc1ccc(N=Cc2c(O)ccc3ccccc23)cc1	44.6% (active)
COC(=O)Nc1nc2ccc(C(=O)C3CC3)cc2[nH]1	2.68%
COc1ccc(NS(=O)(=O)c2cc(NC(=O)C3CCCCC3)ccc2N2CCOCC2)cc1	0.76%
COCCNC(=O)COc1ccc(N(C)S(=O)(=O)c2ccc3ccccc3c2)cc1	-0.41%
CNC(=S)NNC(=O)c1oc2nc(-c3ccccc3)cc(-c3ccco3)c2c1N	59.3% (active)
Cc1cc(C(=O)CCC(=O)NNC(=O)c2ccccc2O)c(C)s1	25.6% (active)
N#Cc1ccc(-c2nc3cc(C#N)c(C#N)cc3nc2-c2ccccc2)cc1C#N	10.9%
COc1cc2ccc(C(C)=O)c(O)c2cc1OC	-7.1%
N#Cc1ccc(OCCCN2CCC(C(O)(c3ccccc3)c3ccccc3)CC2)c(F)c1	-1.37%
COc1cc(OC)cc(C(=O)NCCSCc2ccco2)c1	2.08%
Cc1[nH]c2ccccc2c1CC(=O)Nc1ccc(Nc2cccnc2)c(-c2cccc(Cl)c2)c1	7.27%
Nc1ccn([C@@H]2O[C@H](C(=O)N[C@H]3CCCCNC3=O)[C@@H](O)[C@H]2O)c(=O)n1	1.09%
O=C(N[C@H](C(=O)N1CCC[C@H]1C(=O)NCCc1ccccc1Cl)c1ccccc1)c1ccccc1	7.43%
O=C(NC(=S)Nc1ccccc1C(=O)O)c1ccc(-c2ccc(Br)cc2)o1	4.88%
O=C(N[C@H](Cc1ccccc1)C(=O)N1CCCN(Cc2cccs2)CC1)[C@H]1O[C@@H](n2ccc(=O)[nH]c2=O)[C@H](O)[C@@H]1O	-1.23%
Cc1c(Cl)cccc1NC(=O)CCC(=O)N/N=C/c1ccco1	1.69%
Nc1ncnc2c1ncn2C1OC(CO)CC1O (stereo not drawn)	-7.35%
